In ChEMBL document CHEMBL5308504, “Tm Shift (DSF) assay results for EUbOPEN Chemogenomics Library” (2023) one finds ΔTm data, which are given here for 39 compounds.

Usually ΔTm stands for the shift of the melting midpoint relative to a reference.

Several values for one entry are separate records, joined by “and”; a condition that tells them apart may be missing. Equal entries are not always repeated.

The target in the first assay is Bromodomain-containing protein 4 (Homo sapiens) (UniProt O60885). As to conditions: Compound concentration 20.0 uM, Protein concentration 2.0 uM, Result type QC Liability.
On to `O=C(CNCc1cc2ccccc2[nH]1)N[C@H]1CC[C@@H](c2nc3ccccc3[nH]2)CC1`, for which the ΔTm was -0.08 °C.

For the compound `CC1CCN(C(=O)[C@H](CCn2cccc2C#N)NS(=O)(=O)c2cccc3[nH]ccc23)CC1`, the ΔTm stood at 0.4 °C.

Consider `COc1cccc(CNc2ccc(S(=O)(=O)Nc3nc4ccccc4s3)cc2)c1O`, for which the ΔTm is 0.58 °C.

For `N#CN1CC[C@@H](C(=O)Nc2nc3c(s2)CN(C(=O)CN=[N+]=[N-])CC3)C1`, the ΔTm was -1.95 °C.

As to `CCc1cc2c(cc1N1CCC(N3CCOCC3)CC1)C(C)(C)c1[nH]c3cc(C#N)ccc3c1C2=O`, the ΔTm was -2.92 °C.

For the compound `C[C@@H]1CCNC(=O)c2cc3ccc(C(=O)Nc4nc5ccccc5n4CCCN(C)C)cc3n21`, the ΔTm was -0.87 °C.

Consider `COc1cc2c(NC3CCN(C(C)C)CC3)nc(C3CCCCC3)nc2cc1OCCCN1CCCC1`, for which the ΔTm is -2.43 °C.

As to `c1ccc2c(c1)SCc1c-2[nH]c2ccccc12`, the ΔTm is -15.3 °C.

Regarding `O=C(O)c1ccc2c(c1)nc(NCc1ccccc1)c1ncncc12`, the ΔTm was -2.21 °C.

Take `CC(C)(C)c1cc(NC(=O)c2csc(Nc3ccc(Cl)cc3)n2)no1`: the ΔTm was -0.97 °C.

As for `NC(=O)c1ccccc1Nc1nc(-c2ccc(N3CCOCC3)cc2)cc2ncccc12`, the thermal shift (ΔTm) is -2.32 °C.

For `CC(C)c1nc2c(c3c1[C@H](c1ccc(C(F)(F)F)cc1)OC31CCOCC1)[C@H](O)CC(C)(C)C2`, the ΔTm is -0.03 °C.

Regarding `O=C(O)/C=C/c1ccc(Cn2ccnc2)cc1`, the ΔTm was -0.17 °C.

On to `Fc1ccc(-c2c3cccc(C(F)(F)F)c3nn2Cc2ccc(F)cc2Cl)cc1`, for which the ΔTm was -3.53 °C.

Consider `COc1cc(O)c(C(CC(=O)N2C[C@H](C)C[C@H](C)C2)c2ccc3c(c2)OCO3)c(OC)c1` (stereo partly drawn), for which the ΔTm turned out to be 0.54 °C.

`O=C(N[C@H]1CCC[C@H](CO)C1)C1CCN(c2nc3cc(Cl)c(-c4ccc(Cl)cc4)cc3o2)CC1`: the ΔTm was -3.15 °C.

As for `CC(C)c1cnn2c(NCc3ccccc3)cc(NCCCCCCN)nc12`, the ΔTm was found to be 0.76 °C.

As for `Cn1cc(-c2ccc(N(C(=O)NCc3ccccc3)[C@H]3CC[C@H](Nc4ccc(C#N)cn4)CC3)cc2)ccc1=O`, the ΔTm was -0.82 °C.

As to `Cc1cc(Cn2c(N3CC4(CNC4)C3)nc3cc(Cl)cc(N4CCN(C)CC4)c32)cc(C)c1F`, the ΔTm is -0.27 °C.

In the case of `CC/C(=C(\c1ccccc1)c1ccc(OCCN(C)C)cc1)c1ccccc1`, the ΔTm was -4.1 °C.

For `CC(C)c1nc2c(c3c1[C@@H](c1ccc(C(F)(F)F)cc1)OC31CCOCC1)[C@@H](O)CC(C)(C)C2`, the ΔTm was -1.67 °C.

Take `CC(C)(O)c1cn(-c2ccc(-c3cccc(S(C)(=O)=O)c3)cc2)c(C(C)(C)c2ccccc2Cl)n1`: the ΔTm was -4.36 °C.

On to `CCS(=O)(=O)c1cc2cc(C[C@@](O)(CC(C)(C)c3ccc(F)cc3C(N)=O)C(F)(F)F)[nH]c2cn1`, for which the ΔTm is 0.67 °C and -0.3 °C.

Turning to `Cc1nccn1-c1ccc(Sc2cccc(C3(C(N)=O)CCOCC3)c2)cc1`, the ΔTm is -0.68 °C.

Consider `Fc1cccc(-n2cnc3c(NCc4nc5c(F)c(F)ccc5[nH]4)nc(N4CCOCC4)nc32)c1`, for which the ΔTm stood at 0.39 °C.

Consider `CC1(C)Cc2nc(C3CCCC3)c([C@@H](F)c3ccc(C(F)(F)F)cc3)c(C3CCCCC3)c2[C@@H](O)C1`, for which the ΔTm stood at 0.17 °C.

As for `O=C1Nc2ccc(I)cc2/C1=C/c1cc(Br)c(O)c(Br)c1`, the thermal shift (ΔTm) was -0.9 °C.

As for `CC(=O)Nc1ncc(CN2CCC[C@H](Cc3cc(C)nc(C)c3)C2)s1`, the ΔTm worked out at 0.62 °C.

On to `CN(C)CC#Cc1ccc2[nH]c3c(c2c1)-c1nc(N)ncc1CCC3`, for which the ΔTm is -1.33 °C.

As for `CCCCCNC(=O)N1CCC(CN(Cc2ccc(Cl)cc2)Cc2ccc([N+](=O)[O-])s2)C1` (stereo not drawn), the ΔTm is -2.51 °C.

Take `Cc1n[nH]c2ncc(C(=O)N3CCC[C@H]3c3ccc(Cl)cc3)cc12`: the ΔTm was 0 °C.

As to `COc1cc(-c2cc3ncccc3c(O[C@@H](C)[C@H]3CNC(=O)C3)n2)cc(OC)c1OC`, the ΔTm was determined as 1.39 °C.

Consider `Cn1ncc(NC(=O)c2nc(-c3c(F)cccc3F)sc2N)c1N1CC[C@@H](N)[C@H](F)CC1`, for which the ΔTm was -1.02 °C.

Consider `Cn1cc(-n2cnc3c(NCc4nc5cc(Cl)c(Cl)cc5[nH]4)nc(N4CCOCC4)nc32)cn1`, for which the ΔTm is 0.71 °C.

With `Cc1cnc(-c2cnc(NCCNc3ccc(C#N)cn3)nc2-c2ccc(Cl)cc2Cl)[nH]1`, the ΔTm was -2.28 °C.

As for `O=C(O)CCCCN(CCc1cc(F)ccc1OCc1ccc(-c2ccc(C(F)(F)F)cc2)cc1)Cc1ccc(C(=O)O)cc1`, the ΔTm was 0.73 °C.

Take `CS(=O)(=O)CCNCc1ccc(-c2ccc3ncnc(Nc4ccc(OCc5cccc(F)c5)c(Cl)c4)c3c2)o1`: the ΔTm is -2.54 °C.

As for `NC(=O)c1ccc(-c2nc(-c3ccc4c(c3)OCCO4)c(-c3ccccn3)[nH]2)cc1`, the ΔTm was -0.56 °C.

Consider `O=C(Nc1ccnc(NC(=O)C2CC2)c1)c1c(Cl)cccc1Cl`, for which the ΔTm was -1.81 °C.

Another assay deals with T1, Transcription intermediary factor 1-alpha (Homo sapiens) (UniProt O15164).
T1 sequence (whole entry): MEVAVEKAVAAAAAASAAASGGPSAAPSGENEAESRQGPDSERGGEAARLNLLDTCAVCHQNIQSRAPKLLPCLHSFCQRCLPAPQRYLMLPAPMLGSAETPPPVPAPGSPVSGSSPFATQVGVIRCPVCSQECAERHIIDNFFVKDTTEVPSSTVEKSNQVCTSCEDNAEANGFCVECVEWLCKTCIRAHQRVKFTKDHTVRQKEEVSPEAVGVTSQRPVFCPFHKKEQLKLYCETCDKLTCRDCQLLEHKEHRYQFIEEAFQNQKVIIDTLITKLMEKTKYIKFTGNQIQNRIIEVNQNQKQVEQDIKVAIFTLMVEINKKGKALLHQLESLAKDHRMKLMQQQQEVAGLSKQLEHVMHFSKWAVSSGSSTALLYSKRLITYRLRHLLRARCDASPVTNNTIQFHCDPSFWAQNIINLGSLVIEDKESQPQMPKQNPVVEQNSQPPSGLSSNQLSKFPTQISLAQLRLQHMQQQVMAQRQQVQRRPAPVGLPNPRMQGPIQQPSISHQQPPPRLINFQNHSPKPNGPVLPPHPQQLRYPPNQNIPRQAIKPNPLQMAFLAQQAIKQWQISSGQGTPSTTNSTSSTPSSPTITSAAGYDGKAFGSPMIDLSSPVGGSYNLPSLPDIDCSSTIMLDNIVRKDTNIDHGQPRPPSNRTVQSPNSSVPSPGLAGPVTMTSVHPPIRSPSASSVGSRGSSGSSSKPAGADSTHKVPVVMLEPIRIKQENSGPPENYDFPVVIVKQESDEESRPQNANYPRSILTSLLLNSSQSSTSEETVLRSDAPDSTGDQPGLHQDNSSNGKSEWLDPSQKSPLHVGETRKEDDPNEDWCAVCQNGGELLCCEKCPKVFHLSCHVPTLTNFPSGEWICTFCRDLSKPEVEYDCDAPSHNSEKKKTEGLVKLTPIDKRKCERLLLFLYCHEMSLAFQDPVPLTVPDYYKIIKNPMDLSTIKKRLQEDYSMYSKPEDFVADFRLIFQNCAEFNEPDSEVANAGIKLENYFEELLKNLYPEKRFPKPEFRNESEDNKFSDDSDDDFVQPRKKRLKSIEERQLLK
As to conditions: Compound concentration 20.0 uM, Protein concentration 2.0 uM, Result type QC Liability.
On to `O=C(CNCc1cc2ccccc2[nH]1)N[C@H]1CC[C@@H](c2nc3ccccc3[nH]2)CC1`, for which the ΔTm was -0.53 °C.

Consider `CC1CCN(C(=O)[C@H](CCn2cccc2C#N)NS(=O)(=O)c2cccc3[nH]ccc23)CC1`, for which the ΔTm worked out at 0.4 °C.

In the case of `COc1cccc(CNc2ccc(S(=O)(=O)Nc3nc4ccccc4s3)cc2)c1O`, the ΔTm is 0.53 °C.

As to `N#CN1CC[C@@H](C(=O)Nc2nc3c(s2)CN(C(=O)CN=[N+]=[N-])CC3)C1`, the ΔTm was -0.82 °C.

For `CCc1cc2c(cc1N1CCC(N3CCOCC3)CC1)C(C)(C)c1[nH]c3cc(C#N)ccc3c1C2=O`, the ΔTm was -0.86 °C.

Regarding `C[C@@H]1CCNC(=O)c2cc3ccc(C(=O)Nc4nc5ccccc5n4CCCN(C)C)cc3n21`, the ΔTm was -0.45 °C.

On to `COc1cc2c(NC3CCN(C(C)C)CC3)nc(C3CCCCC3)nc2cc1OCCCN1CCCC1`, for which the ΔTm is -2.96 °C.

Take `c1ccc2c(c1)SCc1c-2[nH]c2ccccc12`: the ΔTm is -7.68 °C.

In the case of `O=C(O)c1ccc2c(c1)nc(NCc1ccccc1)c1ncncc12`, the ΔTm amounted to 0.06 °C.

`CC(C)(C)c1cc(NC(=O)c2csc(Nc3ccc(Cl)cc3)n2)no1`: the ΔTm was 0.11 °C.

In the case of `NC(=O)c1ccccc1Nc1nc(-c2ccc(N3CCOCC3)cc2)cc2ncccc12`, the ΔTm is -2.3 °C.

Turning to `CC(C)c1nc2c(c3c1[C@H](c1ccc(C(F)(F)F)cc1)OC31CCOCC1)[C@H](O)CC(C)(C)C2`, the ΔTm is 0.26 °C.

Turning to `O=C(O)/C=C/c1ccc(Cn2ccnc2)cc1`, the ΔTm was -0.33 °C.

For the compound `Fc1ccc(-c2c3cccc(C(F)(F)F)c3nn2Cc2ccc(F)cc2Cl)cc1`, the thermal shift (ΔTm) is -1.16 °C.

Take `COc1cc(O)c(C(CC(=O)N2C[C@H](C)C[C@H](C)C2)c2ccc3c(c2)OCO3)c(OC)c1` (stereo partly drawn): the ΔTm is -3.38 °C.

As for `O=C(N[C@H]1CCC[C@H](CO)C1)C1CCN(c2nc3cc(Cl)c(-c4ccc(Cl)cc4)cc3o2)CC1`, the ΔTm amounted to 1.95 °C.

In the case of `CC(C)c1cnn2c(NCc3ccccc3)cc(NCCCCCCN)nc12`, the ΔTm was -3.25 °C.

Regarding `Cn1cc(-c2ccc(N(C(=O)NCc3ccccc3)[C@H]3CC[C@H](Nc4ccc(C#N)cn4)CC3)cc2)ccc1=O`, the ΔTm was -1.6 °C.

`Cc1cc(Cn2c(N3CC4(CNC4)C3)nc3cc(Cl)cc(N4CCN(C)CC4)c32)cc(C)c1F`: the ΔTm worked out at 0.27 °C.

In the case of `CC/C(=C(\c1ccccc1)c1ccc(OCCN(C)C)cc1)c1ccccc1`, the ΔTm was -5.01 °C.

Take `CC(C)c1nc2c(c3c1[C@@H](c1ccc(C(F)(F)F)cc1)OC31CCOCC1)[C@@H](O)CC(C)(C)C2`: the ΔTm worked out at 0.17 °C.

Take `CC(C)(O)c1cn(-c2ccc(-c3cccc(S(C)(=O)=O)c3)cc2)c(C(C)(C)c2ccccc2Cl)n1`: the ΔTm was -3.39 °C.

Regarding `CCS(=O)(=O)c1cc2cc(C[C@@](O)(CC(C)(C)c3ccc(F)cc3C(N)=O)C(F)(F)F)[nH]c2cn1`, the ΔTm was 0.3 °C and -2.64 °C.

On to `Cc1nccn1-c1ccc(Sc2cccc(C3(C(N)=O)CCOCC3)c2)cc1`, for which the ΔTm was -1.02 °C.

For the compound `Fc1cccc(-n2cnc3c(NCc4nc5c(F)c(F)ccc5[nH]4)nc(N4CCOCC4)nc32)c1`, the ΔTm is -0.44 °C.

With `CC1(C)Cc2nc(C3CCCC3)c([C@@H](F)c3ccc(C(F)(F)F)cc3)c(C3CCCCC3)c2[C@@H](O)C1`, the ΔTm came out at 0.34 °C.

Take `O=C1Nc2ccc(I)cc2/C1=C/c1cc(Br)c(O)c(Br)c1`: the ΔTm is -2.17 °C.

For the compound `CC(=O)Nc1ncc(CN2CCC[C@H](Cc3cc(C)nc(C)c3)C2)s1`, the ΔTm was -2.22 °C.

Take `CN(C)CC#Cc1ccc2[nH]c3c(c2c1)-c1nc(N)ncc1CCC3`: the ΔTm is -0.98 °C.

On to `CCCCCNC(=O)N1CCC(CN(Cc2ccc(Cl)cc2)Cc2ccc([N+](=O)[O-])s2)C1` (stereo not drawn), for which the ΔTm is -3.43 °C.

For the compound `Cc1n[nH]c2ncc(C(=O)N3CCC[C@H]3c3ccc(Cl)cc3)cc12`, the ΔTm was -1.73 °C.

For the compound `COc1cc(-c2cc3ncccc3c(O[C@@H](C)[C@H]3CNC(=O)C3)n2)cc(OC)c1OC`, the ΔTm was determined as 0.27 °C.

For `Cn1ncc(NC(=O)c2nc(-c3c(F)cccc3F)sc2N)c1N1CC[C@@H](N)[C@H](F)CC1`, the ΔTm is -1.63 °C.

With `Cn1cc(-n2cnc3c(NCc4nc5cc(Cl)c(Cl)cc5[nH]4)nc(N4CCOCC4)nc32)cn1`, the ΔTm is -0.85 °C.

For the compound `Cc1cnc(-c2cnc(NCCNc3ccc(C#N)cn3)nc2-c2ccc(Cl)cc2Cl)[nH]1`, the ΔTm is -0.78 °C.

Take `O=C(O)CCCCN(CCc1cc(F)ccc1OCc1ccc(-c2ccc(C(F)(F)F)cc2)cc1)Cc1ccc(C(=O)O)cc1`: the ΔTm is -0.3 °C.

With `CS(=O)(=O)CCNCc1ccc(-c2ccc3ncnc(Nc4ccc(OCc5cccc(F)c5)c(Cl)c4)c3c2)o1`, the ΔTm was -3.02 °C.

As to `NC(=O)c1ccc(-c2nc(-c3ccc4c(c3)OCCO4)c(-c3ccccn3)[nH]2)cc1`, the ΔTm was -0.21 °C.

As to `O=C(Nc1ccnc(NC(=O)C2CC2)c1)c1c(Cl)cccc1Cl`, the ΔTm is -3.69 °C.
